Measured values as given in PubChem BioAssay (NCI).
This is part of a sample that, as a whole, favours compounds with a hit. Of some 83,000 tested, about 20% had one in any assay.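 A percent growth of 40 corresponds to 60% growth inhibition; 0 means no net growth; -100 means all cells died. Active threshold: below 10.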 Values without a mark were called inactive. Calls of active or inactive are those of the source.

Legend:
Experiment in all cases: NCI-60 one-dose screen, 48 h (100 = growth as untreated, 0 = no growth, -100 = all killed)
Conditions in all cases: 10 µM unless noted
SK-MEL-2 melanoma = tested on: SK-MEL-2 melanoma
EKVX NSCLC = tested on: EKVX NSCLC
SN12C renal = tested on: SN12C renal
UO-31 renal = tested on: UO-31 renal
TK-10 renal = tested on: TK-10 renal
ACHN renal = tested on: ACHN renal
CAKI-1 renal = tested on: CAKI-1 renal
A498 renal = tested on: A498 renal
CCRF-CEM leukemia = tested on: CCRF-CEM leukemia
MOLT-4 leukemia = tested on: MOLT-4 leukemia
RPMI-8226 leukemia = tested on: RPMI-8226 leukemia
OVCAR-8 ovarian = tested on: OVCAR-8 ovarian
OVCAR-4 ovarian = tested on: OVCAR-4 ovarian
SK-OV-3 ovarian = tested on: SK-OV-3 ovarian
IGROV1 ovarian = tested on: IGROV1 ovarian
OVCAR-3 ovarian = tested on: OVCAR-3 ovarian
NCI/ADR-RES ovarian = tested on: NCI/ADR-RES ovarian
HS 578T breast = tested on: HS 578T breast
OVCAR-5 ovarian = tested on: OVCAR-5 ovarian
SR leukemia = tested on: SR leukemia

| Compound | growth (SK-MEL-2 melanoma) | growth (EKVX NSCLC) | growth (SN12C renal) | growth (UO-31 renal) | growth (TK-10 renal) | growth (ACHN renal) | growth (CAKI-1 renal) | growth (A498 renal) | growth (CCRF-CEM leukemia) | growth (MOLT-4 leukemia) | growth (RPMI-8226 leukemia) | growth (OVCAR-8 ovarian) | growth (OVCAR-4 ovarian) | growth (SK-OV-3 ovarian) | growth (IGROV1 ovarian) | growth (OVCAR-3 ovarian) | growth (NCI/ADR-RES ovarian) | growth (HS 578T breast) | growth (OVCAR-5 ovarian) | growth (SR leukemia) |
| --- | --- | --- | --- | --- | --- | --- | --- | --- | --- | --- | --- | --- | --- | --- | --- | --- | --- | --- | --- | --- |
| CC1CCCCN1CCCNC(=O)N/C(N)=N/c1nc2ccccc2s1 (configuration not stated) | 41.3% | 46.1% | 40.9% | 24.4% | 70.1% | 42.5% | 24.6% | 104% | 26.8% | 16.4% | 1.48% (active) | 75.2% | 74.9% | 58.8% | 47.9% | 72.4% | 64.1% | – | – | – |
| COc1ccc2c(c1)c(/C=N/Nc1ccc3ccccc3n1)cn2C | 81.8% | 53.1% | -71.7% (active) | -31.3% (active) | 43.4% | -85.4% (active) | -45.4% (active) | 83.3% | 10.8% | -27.4% (active) | -26.7% (active) | 28.9% | 12.3% | 54% | 16.4% | -34.2% (active) | 2.35% (active) | 18.2% | – | – |
| O=C(COc1ccc(NC(=O)Nc2ccc(Cl)c(Cl)c2)cc1)N=Nc1c(O)[nH]c2ccc(Br)cc12 | -71.6% (active) | 4.88% (active) | -20.9% (active) | 51.1% | -0.92% (active) | 12.5% | 0.251% (active) | -54.9% (active) | 9.52% (active) | -3.16% (active) | 3.61% (active) | – | -27% (active) | -43.3% (active) | -51% (active) | -76.4% (active) | 82.4% | -5.94% (active) | -44.5% (active) | – |
| COCOc1ccc2c(=O)c(C)c(C(=O)N[C@@H](Cc3ccccc3)C(O)C(=O)NCCc3ccc(OC)cc3)oc2c1 (some centres not stated) | 118% | 111% | 95.2% | -20.1% (active) | 116% | 114% | 101% | 136% | 105% | 94.8% | 100% | 107% | 122% | 113% | 122% | 120% | 107% | 104% | – | – |
| CC1=C(C(=O)c2ccccc2)C(c2ccc(-n3cncn3)cc2)n2c(nc3ccccc32)N1 (configuration not stated) | 101% | 64.4% | 79.4% | -22.7% (active) | 104% | 88.8% | 62.8% | 113% | 70.9% | 66.9% | 63.4% | 91.4% | 71.8% | 79.3% | 83.1% | 107% | 85.6% | – | 97.3% | – |
| COc1c(F)ccc(C(=O)Nc2ccc3nc(NC(=O)C4CCCN(S(=O)(=O)c5ccc(C(F)(F)F)cc5)C4)sc3c2)c1F (configuration not stated) | 84.7% | 103% | 82.4% | 55.3% | 99.9% | 72.3% | 61.2% | 96.7% | 89.5% | 47.2% | 54.3% | 95.8% | – | 103% | 70.5% | 78.2% | 80% | 51.4% | 100% | – |
| COc1ccc(C(=O)/C=C/c2ccc(OCc3ccccc3)c(OC)c2)cc1OC | 72.7% | 80.4% | 1.82% (active) | 31.4% | 62.7% | 38.3% | 38.8% | 102% | 9.36% (active) | – | 9.53% (active) | -1.43% (active) | 25.6% | 83.5% | 23.3% | 25.8% | 19.7% | 75.5% | 4.82% (active) | 8.91% (active) |
| COc1cc2c(c(OC)c1OC)C(=O)CC(c1cccc(NC(=O)c3cccc([N+](=O)[O-])c3)c1)O2 (configuration not stated) | -10.4% (active) | 60.6% | 29.2% | 16.1% | 71.7% | 30.1% | 22.1% | 91.2% | 11.5% | 13.9% | 8.29% (active) | – | 27.1% | 64.2% | 27% | 19.4% | 14.5% | 25.1% | 79.3% | – |
| COc1cccc(/C=C/c2nc3ccccc3c(=O)n2CC(=O)Nc2ccc(Cl)cc2)c1 | 111% | 109% | 39.2% | 16% | 32.2% | -1.49% (active) | 60.5% | 25.1% | 86.1% | – | 88.3% | 48.8% | -11.4% (active) | 76.8% | 77.3% | 35.5% | 69.3% | 32.8% | 73.5% | 79.7% |
| Cc1ccccc1[C@H]1C(C(=O)c2ccc(Cl)cc2)C2(N[C@@H]1c1ccccc1)C(=O)Nc1ccc(Cl)cc12 (some centres not stated) | -64% (active) | -20.6% (active) | -95.4% (active) | 0.337% (active) | 9% (active) | -9.02% (active) | 8.92% (active) | 50% | -14.9% (active) | – | -11.8% (active) | -69.2% (active) | 11.2% | 1.06% (active) | 2.05% (active) | -52.4% (active) | -65.7% (active) | 6.9% (active) | -55.8% (active) | -23.6% (active) |
| COCOc1cc2oc(C(=O)N[C@@H](Cc3ccccc3)C(O)C(=O)NCc3ccccc3)c(C)c(=O)c2cc1OCOC (some centres not stated) | 79.7% | 107% | 51.9% | 87.1% | 63.2% | 66.9% | 84.7% | -35.2% (active) | 104% | 97.3% | 99.3% | – | 43.9% | 33.4% | 101% | 99% | 98.5% | 71.4% | 91.8% | – |
| CCOC(=O)C1=C(N)N(c2ccccc2)C2=C(C(=O)CC(C)(C)C2)C1c1ccc(Cl)cc1Cl (configuration not stated) | -12.3% (active) | 18.8% | 20.6% | 16.8% | 36.6% | 17.1% | 23.1% | 46.8% | 19.3% | 7.23% (active) | 7.77% (active) | 36.7% | 25.3% | 34.5% | 59.4% | 33.3% | 23.6% | – | 56.9% | – |
| CCN1C(=O)N(CC)C2NNC(Sc3c(C(=O)O)c4ccccc4n(C4CCCC4)c3=O)=NC21 (configuration not stated) | 27% | 45.7% | 34.3% | 46.8% | 80.1% | 25.7% | 27.5% | 102% | 24.8% | – | 24.8% | 4.93% (active) | 61.8% | 32.8% | 29.6% | -32.5% (active) | 25.1% | 7.18% (active) | 38.4% | 22.4% |
| Cn1cc(-c2cc(N)n3nc(-c4cn(C)c5ccc(Cl)cc45)cc3n2)c2ccccc21 | 114% | 104% | 108% | 107% | 79.3% | 100% | 95.4% | 101% | 115% | 104% | 109% | 104% | – | 105% | 111% | 122% | 105% | 113% | 108% | – |
| CC(=O)c1cc(C(=O)c2ccccc2)n2c1ccc1ccccc12 | 117% | 98.5% | 90.6% | 55.5% | 142% | 91.7% | 79.6% | 129% | 108% | – | 95.6% | 99% | 102% | 85.8% | 88.6% | 112% | 101% | 94.1% | 103% | 81.4% |
| COc1cc2c(c(OC)c1OC)C(=O)CC(c1cccc(NC(=O)c3cc(N)ccc3Cl)c1)O2 (configuration not stated) | 32.7% | 78.7% | 64.6% | 51.5% | 106% | 50.6% | 50.3% | 105% | 22.5% | 21.5% | 40.2% | 18.8% | – | 65.6% | 72.9% | 33.8% | 20.5% | 80.6% | 100% | – |
